Binding signal data for 86 sequences are collected here from article PMC5836133, “The intracellular immune receptor Rx1 regulates the DNA-binding activity of a Golden2-like transcription factor”.

Over roughly 16,000 sequences, “e-score” has its median near -0.044; the highest 2% begin near 0.38. The sample holds the highest values, similar sequences and a random draw of the others, so the mix is not that of the screen.

The assay concerns the target T1, GST-NbGlk1(82-244) (Nicotiana benthamiana).
T1 chain: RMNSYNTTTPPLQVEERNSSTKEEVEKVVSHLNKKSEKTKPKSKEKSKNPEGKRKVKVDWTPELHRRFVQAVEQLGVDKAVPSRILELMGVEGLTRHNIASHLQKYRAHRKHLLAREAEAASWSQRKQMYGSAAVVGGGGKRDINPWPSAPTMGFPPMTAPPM
Kind of assay: protein-binding microarray; NbGlk1 is a Golden2-like transcription factor of Nicotiana benthamiana; high values mean tight binding. As to conditions: protein: recombinant; tags: GST (pTH6838); dsDNA, one strand shown.
With ATCTTAAC, the binding signal turned out to be 0.317 ± 0.00626 E-score.

For ATTCAGGA, the binding signal worked out at 0.206 ± 0.0808 E-score.

In the case of ACAATCTG, the binding signal came out at 0.404 ± 0.0106 E-score.

AATCTCTA: the binding signal was found to be 0.3774 ± 0.00278 E-score.

With AGATCTGC, the binding signal is 0.411 ± 0.029 E-score.

As to ATCGCAGA, the binding signal was 0.23 ± 0.0112 E-score.

In the case of ATATATCG, the binding signal was determined as 0.276 ± 0.0574 E-score.

Turning to ACTCAGAT, the binding signal stood at 0.255 ± 0.0118 E-score.

Take AAGATCAC: the binding signal is 0.225 ± 0.0928 E-score.

On to AAACGGAT, for which the binding signal came to 0.245 ± 0.00295 E-score.

Take AAGGGAAT: the binding signal was found to be 0.259 ± 0.00401 E-score.

For the sequence CAATTCCC, the binding signal came to 0.217 ± 0.0511 E-score.

Regarding AAAATATG, the binding signal came to 0.218 ± 0.038 E-score.

For the sequence AATTTCGG, the binding signal came out at 0.245 ± 0.0953 E-score.

As to ATCGAGAA, the binding signal turned out to be 0.236 ± 0.0184 E-score.

On to ATATCTGC, for which the binding signal was 0.438 ± 0.0129 E-score.

In the case of ATATATAT, the binding signal worked out at 0.244 ± 0.0459 E-score.

For AACTGATT, the binding signal came out at 0.296 ± 0.0177 E-score.

Turning to AAATCGCT, the binding signal was determined as 0.295 ± 0.0508 E-score.

As to ACACAATC, the binding signal worked out at 0.39 ± 0.0203 E-score.

Take AAGATTTG: the binding signal came out at 0.3926 ± 0.000402 E-score.

As for AGGATCGC, the binding signal came out at 0.357 ± 0.0151 E-score.

As to ATTTCCAA, the binding signal was 0.36 ± 0.0335 E-score.

As for AAGCGAAT, the binding signal was 0.291 ± 0.0479 E-score.

Take ATCTCGAC: the binding signal came out at 0.34 ± 0.0977 E-score.

With AATAGATC, the binding signal is 0.247 ± 0.0558 E-score.

For the sequence ATGAAATC, the binding signal came out at 0.4523 ± 0.00241 E-score.

As to ATATTCTC, the binding signal amounted to 0.402 ± 0.0347 E-score.

Turning to ACAATATA, the binding signal came out at 0.206 ± 0.0382 E-score.

For ATATATCA, the binding signal is 0.276 ± 0.0382 E-score.

With AAATTCTA, the binding signal worked out at 0.245 ± 0.0867 E-score.

As to ATACGTTA, the binding signal came to 0.277 ± 0.00931 E-score.

For ACAATCAA, the binding signal came to 0.223 ± 0.00556 E-score.

With ATATCGTC, the binding signal was 0.328 ± 0.0135 E-score.

As to ATCTATAC, the binding signal amounted to 0.231 ± 0.121 E-score.

As for AATTGAAA, the binding signal amounted to 0.226 ± 0.0522 E-score.

Turning to ATAGCGTA, the binding signal came to 0.266 ± 0.0123 E-score.

Regarding ATATTGCA, the binding signal came out at 0.225 ± 0.111 E-score.

Turning to AACAATCT, the binding signal is 0.244 ± 0.0358 E-score.

For AATCAGAA, the binding signal is 0.333 ± 0.0384 E-score.

As for ACGAGAAT, the binding signal is 0.31 ± 0.0433 E-score.

As for ATTCCATA, the binding signal was 0.257 ± 0.00403 E-score.

Take AATGGATA: the binding signal was determined as 0.3 ± 0.0974 E-score.

Consider AGATTCGC, for which the binding signal is 0.482 ± 0.00816 E-score.

Regarding ATCCTCAG, the binding signal came out at 0.231 ± 0.0659 E-score.

For AATTCTGT, the binding signal was 0.223 ± 0.0117 E-score.

Regarding ACGAAATC, the binding signal came to 0.477 ± 0.0103 E-score.

As to ATAATCCG, the binding signal was 0.337 ± 0.0347 E-score.

AATCGCGG: the binding signal is 0.317 ± 0.0232 E-score.

On to ATATCTCA, for which the binding signal amounted to 0.3895 ± 0.00167 E-score.

Turning to ATTTCATG, the binding signal is 0.332 ± 0.0188 E-score.

Turning to AAATCAAC, the binding signal amounted to 0.349 ± 0.0103 E-score.

Consider ATAATCTA, for which the binding signal was 0.334 ± 0.0306 E-score.

As to ATATCCAG, the binding signal turned out to be 0.3945 ± 0.00384 E-score.

As for ATTCTATC, the binding signal turned out to be 0.261 ± 0.0903 E-score.

As to ATCTCAAA, the binding signal came out at 0.337 ± 0.00799 E-score.

For the sequence ATATATTA, the binding signal is 0.229 ± 0.0313 E-score.

As for AAGAATCG, the binding signal is 0.374 ± 0.0323 E-score.

Turning to AATTCTCA, the binding signal is 0.243 ± 0.0881 E-score.

With AAATCACA, the binding signal was 0.349 ± 0.00405 E-score.

Regarding ATCTTGCC, the binding signal stood at 0.261 ± 0.0186 E-score.

With ACGGATTA, the binding signal was determined as 0.312 ± 0.00583 E-score.

Consider AATTTTGG, for which the binding signal worked out at 0.25 ± 0.0182 E-score.

ATATTACG: the binding signal is 0.331 ± 0.0353 E-score.

As to ATCATAAA, the binding signal is 0.232 ± 0.00949 E-score.

With ACTGGAAT, the binding signal was determined as 0.256 ± 0.0159 E-score.

Take CAGAGATC: the binding signal worked out at 0.312 ± 0.0606 E-score.

Consider ACTGCAAT, for which the binding signal was 0.211 ± 0.0632 E-score.

Regarding AGATAGAT, the binding signal was 0.267 ± 0.0623 E-score.

For ATCTCGCA, the binding signal was 0.324 ± 0.0204 E-score.

Take AGATATCG: the binding signal turned out to be 0.462 ± 0.00283 E-score.

Take ACAATCCT: the binding signal came to 0.302 ± 0.0343 E-score.

Take ATAACGAT: the binding signal was determined as 0.216 ± 0.0183 E-score.

As to CAATCAGA, the binding signal was 0.206 ± 0.101 E-score.

In the case of ATTGCGGA, the binding signal amounted to 0.359 ± 0.0313 E-score.

In the case of ACGTAATA, the binding signal was 0.285 ± 0.0122 E-score.

As to ATCTTAGC, the binding signal stood at 0.246 ± 0.0788 E-score.

As to ATATCGGA, the binding signal came to 0.369 ± 0.015 E-score.

Consider AGATATGC, for which the binding signal was 0.415 ± 0.012 E-score.

Take ATCTTGAC: the binding signal was 0.272 ± 0.0538 E-score.

For the sequence AATATCTC, the binding signal turned out to be 0.391 ± 0.0345 E-score.

Regarding CACGTATC, the binding signal turned out to be 0.216 ± 0.0457 E-score.

On to AATCAGTA, for which the binding signal amounted to 0.268 ± 0.0701 E-score.

With AATTTCCT, the binding signal was found to be 0.255 ± 0.00447 E-score.

In the case of AGATTACA, the binding signal came to 0.477 ± 0.0126 E-score.

Take ATTGCAAA: the binding signal was found to be 0.212 ± 0.0169 E-score.
